Compounds without any hit were thinned out: in the full panel of roughly 83,000, 20% have a hit.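 Compound tested at a single concentration for 48 hours in 96-well plates; a percent growth value below 10 was scored as active.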 A number with no mark means an inactive call. Active and inactive are the calls of the source.

Common to all, as to assay: NCI-60 one-dose screen, 48 h (100 = growth as untreated, 0 = no growth, -100 = all killed)
In one test the test system is SK-MEL-2 melanoma. The conditions noted are these: 10 µM unless noted.
The next test deals with EKVX NSCLC. The conditions noted are these: 10 µM unless noted.
Another test deals with SN12C renal. The conditions noted are these: 10 µM unless noted.
The next test concerns UO-31 renal. The conditions noted are these: 10 µM unless noted.
Another test deals with TK-10 renal. The conditions noted are these: 10 µM unless noted.
For the next test, the system named is ACHN renal. The conditions noted are these: 10 µM unless noted.
The test system of another test is CAKI-1 renal. The conditions noted are these: 10 µM unless noted.
The next test concerns A498 renal. The conditions noted are these: 10 µM unless noted.
In the next test the test system is CCRF-CEM leukemia. The conditions noted are these: 10 µM unless noted.
The next test has as its system MOLT-4 leukemia. The conditions noted are these: 10 µM unless noted.
A further test has as its system RPMI-8226 leukemia. The conditions noted are these: 10 µM unless noted.
The test system of the next test is OVCAR-8 ovarian. The conditions noted are these: 10 µM unless noted.
The test system of a further test is OVCAR-5 ovarian. The conditions noted are these: 10 µM unless noted.
A further test has as its system OVCAR-4 ovarian. The conditions noted are these: 10 µM unless noted.
The subject of another test is IGROV1 ovarian. The conditions noted are these: 10 µM unless noted.
The test system of a further test is OVCAR-3 ovarian. The conditions noted are these: 10 µM unless noted.
The test system of another test is HS 578T breast. The conditions noted are these: 10 µM.
For another test, the system named is NCI/ADR-RES ovarian. The conditions noted are these: 10 µM unless noted.
The next test concerns SR leukemia. The conditions noted are these: 10 µM unless noted.
A further test concerns SK-OV-3 ovarian. The conditions noted are these: 10 µM unless noted.

With `O=C(CCCCCCc1nc2ccc(Br)cc2[nH]1)NO`, the growth in the test with SK-MEL-2 melanoma was -5.43% (active); with EKVX NSCLC it was 28.6%; in the test on SN12C renal, 1.73% (active); in the test on UO-31 renal, -17.9% (active); in the test on TK-10 renal, -13.9% (active); with ACHN renal, -36.2% (active). Also, the growth with CAKI-1 renal was -41.5% (active); in the test on A498 renal it was 9.4% (active); in the test on CCRF-CEM leukemia, 9.8% (active); with MOLT-4 leukemia, 7.38% (active); in the test on RPMI-8226 leukemia, -4.38% (active); in the test on OVCAR-8 ovarian, 4.11% (active). Moreover, the growth is 8.25% (active) with OVCAR-5 ovarian; 24% with OVCAR-4 ovarian; -9.43% (active) in the test with IGROV1 ovarian; -2.31% (active) with OVCAR-3 ovarian; 32.6% with HS 578T breast; -31.3% (active) in the test on NCI/ADR-RES ovarian.

`COc1ccc(/C(=C\c2ccc3c(c2)OCO3)C(=O)Nc2nc3ccc(F)cc3s2)cc1OC`: the growth is 95.7% with SK-MEL-2 melanoma; 103% in the test with EKVX NSCLC; 115% in the test with SN12C renal; 68.5% with UO-31 renal; 119% in the test on TK-10 renal; 97.5% in the test on ACHN renal. Further, the growth with CAKI-1 renal was 86.5%; in the test on A498 renal, 98.3%; in the test with MOLT-4 leukemia it was 94.4%; in the test with SR leukemia, 92.5%; with RPMI-8226 leukemia, 102%; with OVCAR-8 ovarian it was 110%. Moreover, the growth in the test with OVCAR-5 ovarian was 104%; with OVCAR-4 ovarian, 93.8%; with SK-OV-3 ovarian it was 100%; in the test on IGROV1 ovarian it was 95.8%; in the test with OVCAR-3 ovarian it was 90.7%; in the test on HS 578T breast it was 104%. In the test on NCI/ADR-RES ovarian, the growth was 123%.

On to `COc1ccc(C2C3CCc4ccccc4C3=NN2C(=O)c2cc(OC)c(OC)c(OC)c2)cc1O` (centres undefined), for which the growth was 75.4% in the test on SK-MEL-2 melanoma; 89.6% in the test with EKVX NSCLC; 114% with SN12C renal; 79.9% with UO-31 renal; 101% with TK-10 renal; 98.1% with ACHN renal. Also, the growth with CAKI-1 renal is 101%; in the test with CCRF-CEM leukemia it was 88.9%; with MOLT-4 leukemia, 90.5%; in the test with SR leukemia it was 64.2%; in the test on RPMI-8226 leukemia, 45.7%; in the test with OVCAR-8 ovarian, 99.4%. The growth with OVCAR-5 ovarian was 101%; in the test on OVCAR-4 ovarian, 103%; in the test with SK-OV-3 ovarian, 88%; in the test on IGROV1 ovarian it was 46.6%; in the test with OVCAR-3 ovarian it was 109%; in the test on NCI/ADR-RES ovarian, 102%.

For `O=C1OC(c2ccc(-c3ccccc3)cc2)=C/C1=C/c1c(Cl)cccc1Cl`, the growth with SK-MEL-2 melanoma is 105%; in the test with EKVX NSCLC, 86%; in the test with SN12C renal, 95.3%; in the test on UO-31 renal, 81.1%; with TK-10 renal, 88%; with ACHN renal it was 105%. In addition, the growth in the test on A498 renal was 93.5%; in the test with CCRF-CEM leukemia it was -14% (active); with MOLT-4 leukemia it was 97.8%; with SR leukemia, 69.6%; with RPMI-8226 leukemia, 84.1%; with OVCAR-8 ovarian, 105%. The growth with OVCAR-5 ovarian was 91.7%; with OVCAR-4 ovarian it was 89.8%; in the test on SK-OV-3 ovarian it was 96.7%; in the test with IGROV1 ovarian it was 95.4%; with OVCAR-3 ovarian it was 97.1%; in the test on HS 578T breast, 85.6%. Besides, the growth in the test with NCI/ADR-RES ovarian is 99.3%.

Regarding `COc1c(C(=O)/C=C/c2ccc(C)o2)c(O)cc2occc12`, the growth was 82.2% in the test with SK-MEL-2 melanoma; 68.6% in the test with EKVX NSCLC; 82.6% with SN12C renal; 81.2% in the test with UO-31 renal; 100% with TK-10 renal; 97.6% in the test with ACHN renal. Besides, the growth with A498 renal is 66.6%; in the test on CCRF-CEM leukemia, 84.6%; in the test with MOLT-4 leukemia, 64%; in the test with SR leukemia it was 42.8%; in the test with RPMI-8226 leukemia, 82.5%; with OVCAR-8 ovarian, 84.8%. Further, the growth in the test with OVCAR-5 ovarian was 107%; with OVCAR-4 ovarian, 80.9%; with SK-OV-3 ovarian it was 88.6%; in the test on IGROV1 ovarian it was 69.3%; in the test on OVCAR-3 ovarian, 47.6%; in the test on HS 578T breast, 65.8%. Besides, in the test with NCI/ADR-RES ovarian, the growth is 52.2%.

As for `Cc1[nH]n(C(=O)c2ccncc2)c(=O)c1N=Nc1ccc(O)c(C(=O)O)c1`, the growth in the test on SK-MEL-2 melanoma was 159%; in the test with EKVX NSCLC, 127%; in the test with SN12C renal it was 93.6%; in the test with UO-31 renal, 78.9%; with TK-10 renal, 83.2%; in the test on ACHN renal, 106%. For the same compound, the growth is 110% in the test with A498 renal; -36.1% (active) in the test on CCRF-CEM leukemia; 87.4% in the test with MOLT-4 leukemia; 10.1% in the test on SR leukemia; 51.5% in the test with RPMI-8226 leukemia; 115% in the test on OVCAR-8 ovarian. The growth is 123% with OVCAR-5 ovarian; 109% in the test with OVCAR-4 ovarian; 108% in the test with SK-OV-3 ovarian; 94.7% in the test on IGROV1 ovarian; 105% in the test with OVCAR-3 ovarian; 96.2% in the test on HS 578T breast. In addition, the growth in the test on NCI/ADR-RES ovarian is 110%.

Consider `CCCCn1c(-c2ccc(F)cc2)nc2cc(OC)c(OC)cc2c1=O`, for which the growth with SK-MEL-2 melanoma is 176%; in the test on EKVX NSCLC, 105%; in the test on SN12C renal it was 91.3%; in the test on UO-31 renal, 82.2%; in the test with TK-10 renal, 75.1%; in the test on ACHN renal it was 101%. Moreover, the growth with A498 renal was 95.7%; with CCRF-CEM leukemia, -46% (active); with MOLT-4 leukemia, 51.1%; with SR leukemia, 34.4%; in the test with RPMI-8226 leukemia, 40.2%; with OVCAR-8 ovarian, 109%. Moreover, the growth with OVCAR-5 ovarian is 108%; in the test on OVCAR-4 ovarian, 112%; in the test with SK-OV-3 ovarian, 120%; in the test with IGROV1 ovarian it was 79.4%; in the test on OVCAR-3 ovarian, 106%; in the test with HS 578T breast, 101%. In addition, the growth in the test on NCI/ADR-RES ovarian was 93.9%.

On to `CCN(CC)CCC(CNc1ccnc2cc(Cl)ccc12)c1ccc(O)cc1` (centres undefined), for which the growth with SK-MEL-2 melanoma is 119%; with EKVX NSCLC, 99.4%; in the test on SN12C renal, 99.1%; in the test on UO-31 renal, 77.4%; in the test on TK-10 renal, 90.2%; in the test on ACHN renal, 98.5%. Besides, the growth was 37.7% in the test with A498 renal; 46% in the test with CCRF-CEM leukemia; 48.3% with MOLT-4 leukemia; 47.5% in the test with SR leukemia; 51.3% in the test on RPMI-8226 leukemia; 92.2% in the test with OVCAR-8 ovarian. Moreover, the growth in the test on OVCAR-5 ovarian was 103%; in the test with OVCAR-4 ovarian, 91.4%; with SK-OV-3 ovarian, 104%; in the test with IGROV1 ovarian, 78.1%; in the test with OVCAR-3 ovarian it was 98.7%; in the test on NCI/ADR-RES ovarian, 99.8%.

Values taken from PubChem BioAssay (NCI).
